Here are results for 30 compounds from ChEMBL document CHEMBL1157539, “Thousands of chemical starting points for antimalarial lead identification” (Nature, 2010).

Values joined by “and” are separate entries in the source; they are usually repeats but may differ in a detail not shown here. Equal values may be shown once.

Common to all, as to format: functional
For test [1], the system named is Plasmodium falciparum. Nature of the test: GSK_TCMDC: Inhibition of Plasmodium falciparum 3D7 in whole red blood cells, using parasite LDH activity as an index of growth. Test compounds present at 2uM.
The test system of test [2] is Plasmodium falciparum. Nature of the test: GSK_TCMDC: Inhibition of Plasmodium falciparum Dd2 in whole red blood cells, using parasite LDH activity as an index of growth. Test compounds present at 2uM.
For a further test, the system named is HepG2. Nature of the test: GSK_TCMDC: Percent inhibition of human HepG2 cell line. Test compounds present at 10uM.

With `CCCCCC(C)NC[C@@H](O)[C@H](Cc1ccccc1)NC(=O)c1cc(NCC)cc(N2CCCCS2(=O)=O)c1.Cl` (stereo not given in full), the values for the Inhibition in the test with Plasmodium falciparum [1], in the test on Plasmodium falciparum [2] and with HepG2 were 98%, 79% and 3%, respectively.
`Cl.N=C(N)NN=Cc1c2ccccc2c(Cl)c2c(Cl)cccc12`: the results for the Inhibition with Plasmodium falciparum [1], in the test on Plasmodium falciparum [2] and in the test with HepG2 were 91%, 72% and 71%, respectively.
`CCC(C)c1ccc(NC(=O)Nc2ccnc3ccccc23)cc1.Cl` (stereo not given): the Inhibition in the test with Plasmodium falciparum [1] turned out to be 98%; in the test with Plasmodium falciparum [2], 42%; with HepG2, 27%.
Turning to `COc1ccc2nccc(N/N=C/c3ccccc3[N+](=O)[O-])c2c1`, the Inhibition in the test with Plasmodium falciparum [1] came to 100%; in the test on Plasmodium falciparum [2] it was 100%; with HepG2 it was 67%.
Take `CC1=C(C(=O)Nc2ccccc2)C(c2ccc([N+](=O)[O-])cc2)n2ncc(C(=O)Nc3ccccc3)c2N1` (stereo not given): the Inhibition in the test on Plasmodium falciparum [1] is recorded as 86%; with Plasmodium falciparum [2], 68%; in the test on HepG2, 9%.
With `Cl.N#Cc1ccc2c(c1)CN(CC[C@H]1CC[C@H](NC(=O)/C=C/c3c[nH]c4ccccc34)CC1)CC2`, the Inhibition in the test on Plasmodium falciparum [1] is 92% and 97%; in the test on Plasmodium falciparum [2], 24% and 27%; in the test on HepG2, 20% and 10%.
Take `CCOC(=O)C(C#N)NC(=O)C=Cc1ccccc1` (stereo not given): the Inhibition is given as 96% in the test with Plasmodium falciparum [1], 9% with Plasmodium falciparum [2] and 0% in the test with HepG2.
On to `Cn1nc(C(F)(F)F)c(-c2ccc(Br)cc2)c1NC(=O)Nc1ccc(F)cc1F`, for which the Inhibition with Plasmodium falciparum [1] is 99%; in the test on Plasmodium falciparum [2], 99%; in the test with HepG2 it was 16%.
For `Cc1cccc2nc(-c3cccc(-c4cccc(NC(=O)c5ccncc5)c4)c3)[nH]c12`, the Inhibition in the test on Plasmodium falciparum [1] is listed as 100%; with Plasmodium falciparum [2], 78%; with HepG2 it was 22%.
For `Cc1[nH]c(C)c(-c2ccc(-c3ccc4c(c3)OCO4)nc2)c(=O)c1Br`, the Inhibition with Plasmodium falciparum [1] is reported as 96%; in the test on Plasmodium falciparum [2] it was 96%; in the test with HepG2, 0%.
In the case of `N#Cc1ccc(CN2CCC(Oc3ccc(NC(=O)c4ccco4)cc3Cl)C2)cc1.O=C(O)C(F)(F)F` (stereo not given), the Inhibition worked out at 95% in the test with Plasmodium falciparum [1], 95% with Plasmodium falciparum [2] and 13% with HepG2.
On to `CC1CCCN(S(=O)(=O)c2ccc(NC(=O)c3cc(-c4ccccc4O)n[nH]3)cc2)C1` (stereo not given), for which the figures for the Inhibition in the test with Plasmodium falciparum [1], in the test with Plasmodium falciparum [2] and with HepG2 were 93%, 49% and 12%, respectively.
As for `Cc1cc(=NN=Cc2ccc(Cl)cc2)c2cc(F)ccc2[nH]1`, the results for the Inhibition in the test with Plasmodium falciparum [1], with Plasmodium falciparum [2] and in the test with HepG2 were 100%, 98% and 6%, respectively.
On to `CCCCCCN(CCCCCC)CCCCNc1c2ccc(Cl)cc2nc2ccc(OC)cc12.Cl`, for which the Inhibition in the test with Plasmodium falciparum [1] came to 100%; in the test on Plasmodium falciparum [2], 94%; in the test on HepG2, 65%.
As for `Cn1cccc1C(=O)C(=O)Nc1cccc(-c2ccc(-c3nc4cc(C(F)(F)F)ccc4[nH]3)cc2)c1`, the Inhibition with Plasmodium falciparum [1] is on record as 94%; with Plasmodium falciparum [2], 27%; in the test with HepG2, 62%.
The like results for `CC1(C)N=C(N)N=C(Nc2ccc(Cl)cc2)N1.Cl` were, in that order, 97%, 0% and 8%.
In the same order, the values of `CCCC(=O)Nc1ccc(Cl)c(NC(=O)COc2cc(C)ccc2C(C)C)c1` are 87%, 67% and 2%.
Take `COc1ccc(CNC2Cc3ccccc3C2)cc1-c1ccc(S(=O)(=O)NCCN2CCCC2)cc1.O=C(O)C(F)(F)F`: the Inhibition with Plasmodium falciparum [1] came to 100%; in the test with Plasmodium falciparum [2], 61%; with HepG2, 40%.
With `CC(C)(C)c1ccc(NC(=O)c2ccc(CN3CCCN(Cc4cccc(C#N)c4)CC3)cc2)cc1.O=C(O)C(F)(F)F`, the figures for the Inhibition with Plasmodium falciparum [1], in the test on Plasmodium falciparum [2] and in the test with HepG2 were 99%, 12% and 54%, respectively.
For the compound `Fc1ccc(-c2oc(C3CCN(CCc4ccc(-c5noc(=S)[nH]5)cc4)CC3)nc2COCC(F)(F)F)cc1`, the Inhibition is given as 97% with Plasmodium falciparum [1], 95% in the test on Plasmodium falciparum [2] and 5% in the test on HepG2.
Regarding `COc1cc2nc(NCC3CCCO3)n3nc(-c4ccccc4)nc3c2cc1OC` (stereo not given), the Inhibition in the test on Plasmodium falciparum [1] is listed as 92%; with Plasmodium falciparum [2], 97%; in the test with HepG2 it was 0%.
`O=C(NC1CCCCC1)N(Cc1cccc(-c2ccc(CNC3CCCC3)cc2)c1)C1CCN(Cc2ccccc2)CC1.O=C(O)C(F)(F)F`: the values for the Inhibition in the test on Plasmodium falciparum [1], in the test with Plasmodium falciparum [2] and in the test on HepG2 were 98%, 89% and 37%, respectively.
Turning to `Cc1cccc2nc(-c3cccc(-c4ccc(CNCc5ccccc5)cc4)c3)[nH]c12.O=C(O)C(F)(F)F`, the Inhibition is listed as 99% in the test on Plasmodium falciparum [1], 100% with Plasmodium falciparum [2] and 33% in the test with HepG2.
Turning to `Cc1cccc2nc(-c3ccc(-c4cccc(CNCCN5CCNCC5)c4)cc3)[nH]c12.O=C(O)C(F)(F)F`, the figures for the Inhibition in the test with Plasmodium falciparum [1], in the test on Plasmodium falciparum [2] and in the test with HepG2 were 85%, 2% and 9%, respectively.
As for `O=C(O)C(F)(F)F.Oc1ccc(CCNc2nc(NCc3ccccc3Oc3ccc(C(F)(F)F)cc3)nc(N3CCNCC3)n2)cc1`, the Inhibition in the test on Plasmodium falciparum [1] amounted to 86%; in the test on Plasmodium falciparum [2] it was 2%; in the test on HepG2, 26%.
Turning to `COc1ccc(CNC(=O)NC2CCN(c3ccnc(Nc4ccc(F)cc4)n3)CC2)cc1`, the Inhibition is recorded as 87% with Plasmodium falciparum [1], 4% with Plasmodium falciparum [2] and 16% in the test on HepG2.
With `CC(=O)Nc1cccc(CNCc2ccc(-c3cnc(N4CCCC(c5ccccc5)C4)nc3)cc2)c1.O=CO` (stereo not given), the Inhibition in the test with Plasmodium falciparum [1] came out at 84%; in the test on Plasmodium falciparum [2], 22%; in the test on HepG2, 16%.
Regarding `O=C(Cc1cccnc1)Nc1cccc(-c2cccc(-c3nc4cc(C(F)(F)F)ccc4[nH]3)c2)c1`, the Inhibition was 99% with Plasmodium falciparum [1], 38% with Plasmodium falciparum [2] and 42% in the test on HepG2.
With `CC(C)(C)c1ccc(-c2cc(C(=O)N[C@@H](CO)C(=O)O)on2)cc1.CC(C)(C)c1ccc(-c2nocc2C(=O)N[C@@H](CO)C(=O)O)cc1`, the Inhibition with Plasmodium falciparum [1] is recorded as 87%; in the test on Plasmodium falciparum [2], 0%; with HepG2, 1%.
The like results for `CC(=O)Nc1ccc(CN2CCC(NC(=O)c3ccc(-c4cccc(C(F)(F)F)c4)s3)CC2)cc1.O=C(O)C(F)(F)F` were, in that order, 100%, 16% and 35%.

What is called Inhibition is the relative decrease from the control value, in per cent. High values mean a strong effect, low ones a weak effect.
